# Measurements taken from the OligoGym collection.
# Molecular target: ZFP62
# Test: pooled miR-30 sensor sort-seq; sequence = guide strand
# Details: shRNA
# Also: reference of the scale not given here.
row,Sequence,sensor-assay potency score (higher = more potent)
1,ATACATAAGGTCTCTCTCCGGT,0.0569
2,TTTCTCTCTAGTGTGGACCCTT,-0.0465
3,TTATATTTGAAGGATTTCCCAC,-0.915
4,TTGAGTGTGAGATGTAGGCTTT,-0.179
5,TTTGCCACAGACATCACACTTG,0.373
6,TTCTGCTTGAGAAAAAAGCTTT,-0.449
7,TTTTATGTTGAACAAGGCGGGA,-0.995
8,TTTATGTTGAACAAGGCGGGAA,0.133
9,TTTTCTGCTGTAGACTAGGGTA,-0.796

# Molecular target: ZFR2
# Test: as above
# Details: shRNA
row,Sequence,sensor-assay potency score (higher = more potent)
1,TTTCTTCCGGTACTGCAGCCGG,-0.948
2,TATGGTGACCTGCATCCTGGGC,-0.904
3,TGCAGCTTGAAGACCTTCTGGT,0.0557
4,TGTCGCAGTAGTGAAGCTGGAG,-0.148
5,TCATCCTCGGTCACCATCTGGA,-0.791
6,TTCGTCGCTGAACACCTCCTCC,-0.823
7,TAGTGAAGCTGGAGCTGCCTGG,-0.835
8,TCCGTAGCTGTAACTGTCCTGG,-0.711
9,TCTGTCTGGTCTCTCTCGCAGG,-0.775
10,TTGGGTCTCGGCAGCTTGCTGG,-0.733
11,TTAAGGTCGTTGAAACTGCACT,-0.864
12,TAGCTTGGTGCCGTGTAGGCGG,-0.795

# Molecular target: ZFR
# Test: as above
# Details: shRNA
row,Sequence,sensor-assay potency score (higher = more potent)
1,TATAACAGCAAGCTGTTTGGGT,0.358
2,TTGACATTTCTATCTCCTCGGA,-0.27
3,TTATATTGAAGTCTGTGTCTTC,0.707
4,TCTTCTTCTCGTCTTCGCCAGT,-1.15
5,TAGAACTTTGTGTATCTGGCGG,-0.255
6,TTTTTCATTACATCACTGCTAG,0.0706
7,TTGTGTGTAACTTAACCACTTT,-0.519
8,TTACATATGAGTATGAATCCTG,0.475
9,TTTCTCTACTAGTAACTCCATA,-1.22
10,TTGTGTAGGAGACATAAGCAGG,-0.979
11,TAGTTTTGTGTAGTAGCTGGGG,0.0406
12,TATAACCATAGTCAGTTGCTGT,-0.854

# Molecular target: ZHX1
# Test: as above
# Details: shRNA
row,Sequence,sensor-assay potency score (higher = more potent)
1,TTTACTGATAGATATTCCCGAA,-0.468
2,TTGCTCATTAAGAAACTTGTGC,-0.28
3,TAGACATACAGTATTAAACTGG,-0.456
4,TAAGTATACATTTACTACGTGA,-0.517
5,TAACTATGTCTGTTCTAGCAAG,-1.35
6,TAAATTAGTATGAACTTTCAGT,-0.00447
7,TTTTTTTACATATCTTGCCTGT,-0.102
